# Compound activity deposited in PubChem BioAssay by The Scripps Research Institute Molecular Screening Center.
# KLK7 zymogen act: proKLK7 (human) activation, primary screen | purified proKLK7, EDANS-DABCYL substrate fluorescence; 100% is mature enzyme control, 0% vehicle | AID 652039 | activation, % at 7 µM | hit rate 0.9% among 370,000 | P49862;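 active = activation above the mean of all tested compounds plus 3 SD, computed per campaign excluding outliers beyond control limits, cut at about 13% in these data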
# Target sequence (P49862 whole entry, looked up): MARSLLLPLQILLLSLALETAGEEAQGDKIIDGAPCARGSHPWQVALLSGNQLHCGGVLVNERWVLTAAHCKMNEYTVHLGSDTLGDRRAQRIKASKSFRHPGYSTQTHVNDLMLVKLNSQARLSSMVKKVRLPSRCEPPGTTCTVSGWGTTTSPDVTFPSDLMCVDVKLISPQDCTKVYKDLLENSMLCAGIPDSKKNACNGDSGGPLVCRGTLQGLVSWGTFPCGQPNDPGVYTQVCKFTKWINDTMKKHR
# PLCb3 inh: inhibitors of human phospholipase C beta3 | Q01970 | Purified PLC-beta3, fluorogenic substrate, fluorescence | inhibition, % at 12.2 µM | hit rate 0.18% among 370,000 | AID 720704; in the data active = inhibition above about 11%;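 also: 0% = median of compound wells on plate and 100% = full blocker control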
# ADAM10 inh: inhibitors of human ADAM10; O14672; recombinant ADAM10, EDANS/DABCYL FRET peptide cleavage, 3 h; inhibition, % at 7 µM; hit rate 0.62% among 370,000; AID 720582;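 active = inhibition above a per-campaign cutoff equal to the mean of compounds falling between control-based bounds plus 3 SD, cut at about 20% in these data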;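 also: 0% = DMSO wells while the 100% control is not disclosed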
# ADAM17 inh: inhibits human ADAM17. recombinant ADAM17, EDANS/DABCYL FRET peptide cleavage. inhibition, % at 6.95 µM. hit rate 0.83% among 370,000;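 active = inhibition above the mean of compounds lying between control limits plus 3 SD, set per campaign, cut at about 8.5% in these data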;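 also: 0% = DMSO-only wells as the low control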
# PLCg1 inh: PLC-gamma1 (human) inhibition, primary screen. purified PLC-gamma1, fluorogenic substrate, fluorescence. inhibition, % at 12.2 µM. hit rate 0.84% among 370,000; in the data active = inhibition above about 9.5%
# proKLK7 act conf: confirmation of human kallikrein-7 zymogen activators | purified proKLK7, EDANS-DABCYL substrate fluorescence; scaled: vehicle 0, mature enzyme 100 | activation, % at 7 µM | AID 686949 | hit rate 68% among 3,200 | shares compounds with KLK7 zymogen act;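 active = activation, as change over the incubation, above the mean of all tested compounds plus 3 SD, cut at about 13% in these data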
# EDANS-DABCYL int: counter-screen for kallikrein-7 activators: EDANS-DABCYL optical interference; activation, % at 7 µM; hit rate 80% among 3,200; EDANS-DABCYL substrate fluorescence interference, no enzyme, 4 h; solvent 0%, active enzyme control 100%; shares compounds with KLK7 zymogen act;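 active = activation above the all-compound mean plus 3 SD, ignoring values outside control-based bounds, cut at about 4.8% in these data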;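 also: value is the 4 h activation minus the activation read at time zero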
# K7 EDANS ctr: EDANS fluorescence interference in dose response, no enzyme; shares compounds with KLK7 zymogen act; EDANS-DABCYL peptide fluorescence interference; hit rate 20% among 250; EC50, µM;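 active = compounds that raise the fluorescence signal in this interference counterscreen, with EC50 at or below 10 µM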;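 also: intact quenched peptide substrate alone read at 355 nm excitation and 520 nm emission; signal is fluorescence gain from T0 to T4 after four hours at room temperature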
# * marks the source's active call; other numbers are inactive results; i = inactive; . = not tested or not shown. Sampled rows, rich in hits. Any-hit rate of the full collection: about 2.9%.
SMILES,KLK7 zymogen act,PLCb3 inh,ADAM10 inh,ADAM17 inh,PLCg1 inh,proKLK7 act conf,EDANS-DABCYL int,others
O=C(Cn1c(=O)c2cccn2c2cccnc21)NCCCN1CCN(c2ccc(Cl)cc2)CC1,.,4,-9,-3,-1,.,.,
c1ccc(-c2ccc(C3=Nn4c(nnc4-c4ccccn4)SC3)cc2)cc1,0,-3,0,1,0,.,.,
CCOc1ccccc1Nc1nc(N)nc(CSc2nccc(C)n2)n1,0,0,5,-1,-2,.,.,
CCOc1ccc(OCC(=O)N2CCC3(CC2)CC(=O)c2ccccc2O3)cc1,0,-12,-94,-26,-11,.,.,
Cc1ccc(OCc2nnc(SCC(=O)Nc3ccc(S(N)(=O)=O)cc3)n2-c2ccc(Cl)cc2)cc1,0,2,1,-1,6,.,.,
CCOc1cc(/C=N/Nc2ncnc(Cl)c2N)ccc1O,1,-10,4,6,-6,.,.,
COc1ccccc1NC(=O)Cc1csc(N)n1,1,0,0,-2,0,.,.,
O=C(COC(=O)CCCNC(=O)c1ccc(Cl)cc1)NC1CC1,14*,2,-6,-9,4,-1,-1,
COc1ccc2nc3cc(Cl)ccc3c(Nc3ccc(O)c(CN4CCN(C)CC4)c3)c2c1,22*,-377,-483,-111,-310,32*,22*,K7 EDANS ctr=>69
COc1cc2c(cc1OC)C(COc1ccc([N+](=O)[O-])cc1)NCC2 (stereo not drawn),14*,-179,-172,-44,-116,0,-1,
COc1ccc(C(=O)CCS(=O)(=O)c2ccc(C)cc2)cc1,0,-7,-3,2,-2,.,.,
O=C(NCc1ccccc1)[C@H]1CCCN1C(=O)[C@H]1CCCN1C(=O)c1cccs1,0,2,-1,-4,0,.,.,
O=C(CNS(=O)(=O)c1ccc(Br)s1)N1CCN(c2ccccn2)CC1,0,1,-8,-4,-2,.,.,
CCOC(=O)C1(C)C(=O)CC2c3nc4ccccc4cc3CN2C1=O (stereo not drawn),20*,-101,-62,-9,-74,2,2,
O=C(Nc1c(-c2ccc(F)cc2)nc2ncccn12)C1CC1,25*,i,i,-262,i,36*,38*,
Cc1ccc(-c2cnc3cccnn23)cc1F,23*,i,i,-276,i,5,7.6*,
COC(=O)c1ccc2c(c1)C(C)(C)C(/C=C/c1ccccc1O)=[N+]2C,32*,i,-49,-40,-318,1,0,
Nc1ccc2ccc(NS(=O)(=O)N3CCCCC3)cc2c1,0,-69,-92,-23,-52,.,.,
COC(=O)CNC(=O)c1cn(-c2ccc(C)c(C)c2)c(=O)c2ccccc12,0,-7,-4,-5,-3,.,.,
Nc1cccc2[nH]c(=O)c3ccccc3c12,20*,-343,i,-327,-267,21*,21*,
Cc1ccc(S(=O)(=O)NCCC(=O)Oc2ccc3ccc(=O)oc3c2)cc1,49*,i,i,i,i,613*,626*,
COc1ccc(-c2nnc(SCC(=O)Nc3ccc(Oc4ccccc4)cc3)n2Cc2ccco2)cc1,0,-11,6,1,-3,.,.,
Cc1c(O)ccc2c(CN3CCN(Cc4ccccc4)CC3)cc(=O)oc12,46*,i,i,i,i,78*,75*,
Cc1ccc(S(=O)(=O)c2c(N)n(CCCN(C)C)c3nc4ccccc4nc23)cc1,36*,i,i,i,i,-43,-48,
O=C(COc1ccc(F)cc1)NNC(=O)c1cc2ccccc2oc1=O,0,0,-7,-5,-2,.,.,
SMILES,KLK7 zymogen act,PLCb3 inh,ADAM10 inh,ADAM17 inh,PLCg1 inh,proKLK7 act conf,EDANS-DABCYL int,others
c1ccc(-c2nc(N3CCCCC3)nc3ccccc23)cc1,22*,i,-457,-143,-369,-69,-50,
O=c1cc(CN2CCOCC2)c2cc(Cl)c(O)cc2o1,54*,i,i,i,i,63*,77*,
O=C(NN=C1CCCCCC1)c1cccnc1,-1,3,7,-1,0,.,.,
Cc1cc(N2CCN(CCO)CC2)n2nc(C)nc2n1,0,-7,0,0,-4,.,.,
N#CC1=C(N)Oc2cc(N)ccc2C1c1ccccc1Cl (stereo not drawn),20*,-329,-233,-77,-293,4,5.8*,
CCc1cc(=O)oc2c(C)c(O)c(CN(C)C)cc12,65*,i,i,i,i,58*,67*,
COC(=O)/C=C/c1c(C)nc(NCc2ccccc2)nc1Cl,29*,-48,-431,-157,-36,50*,51*,
COc1ccc(-n2c(Cc3cccs3)nnc2SCC(=O)Nc2cccc3ccccc23)cc1,0,3,10,4,0,.,.,
Cc1ccc([C@@H]2C3COCC=C3C(C#N)=C(N)C2(C#N)C#N)o1 (stereo partly drawn),13*,-138,-165,-63,-105,53*,50*,
CC(C)C(C(=O)NC1CCCC1)N1CCN(c2ncccc2C#N)CC1 (stereo not drawn),0,-8,-22,-8,-8,.,.,
CCN1CC(CN(C)Cc2cn(-c3cccc(C)c3)nc2-c2cccc(F)c2)CC1=O (stereo not drawn),17*,-6,12,2,2,1,0,
CCOc1ccccc1Oc1coc2cc(OC(=O)c3ccco3)ccc2c1=O,96*,i,i,-182,i,264*,235*,
C=CCOC(=O)N[C@H](c1ccc2ccccc2c1)[C@H](C)/C=C/CC(=O)OC,0,-5,-1,-3,-1,.,.,
Cc1ccc2cc3c(NC(=O)C(C)C)nn(C)c3nc2c1,15*,-341,-35,-6,-329,-9,-1,
CCc1cc(=O)oc2c(CNCc3ccc(OC)cc3OC)c(O)c(Cl)cc12,44*,i,i,i,i,70*,67*,
COc1ccc(C2C=C(c3ccc(Br)cc3)Nc3nc(N4C(=O)CCC4=O)nn32)cc1 (stereo not drawn),29*,i,-178,-46,-350,-81,-73,
COc1cc(/C=N/NC(=O)Cn2nnc3ccccc32)ccc1O,-2,2,-18,-2,-1,.,.,
